Measured values taken from the supplement of paper PMC3334620.
The full ranking holds about 33,000 sequences; the median of “E-score (-0.5 to 0.5)” is about -0.054, and the highest 2% start at about 0.39. This is one part of a sample in which the highest values are shown more often than they occur.

molecular target: Ylr278c (UniProt Q05854); assay: PBM E-score (8-mer binding enrichment) (E-score (-0.5 to 0.5)); higher = stronger / more preferred TF binding; conditions: protein concentration: 200 nM; construct: GST-DNA-binding domain
Sequence of UniProt Q05854 (Q05854 whole entry, the tested form may be a part): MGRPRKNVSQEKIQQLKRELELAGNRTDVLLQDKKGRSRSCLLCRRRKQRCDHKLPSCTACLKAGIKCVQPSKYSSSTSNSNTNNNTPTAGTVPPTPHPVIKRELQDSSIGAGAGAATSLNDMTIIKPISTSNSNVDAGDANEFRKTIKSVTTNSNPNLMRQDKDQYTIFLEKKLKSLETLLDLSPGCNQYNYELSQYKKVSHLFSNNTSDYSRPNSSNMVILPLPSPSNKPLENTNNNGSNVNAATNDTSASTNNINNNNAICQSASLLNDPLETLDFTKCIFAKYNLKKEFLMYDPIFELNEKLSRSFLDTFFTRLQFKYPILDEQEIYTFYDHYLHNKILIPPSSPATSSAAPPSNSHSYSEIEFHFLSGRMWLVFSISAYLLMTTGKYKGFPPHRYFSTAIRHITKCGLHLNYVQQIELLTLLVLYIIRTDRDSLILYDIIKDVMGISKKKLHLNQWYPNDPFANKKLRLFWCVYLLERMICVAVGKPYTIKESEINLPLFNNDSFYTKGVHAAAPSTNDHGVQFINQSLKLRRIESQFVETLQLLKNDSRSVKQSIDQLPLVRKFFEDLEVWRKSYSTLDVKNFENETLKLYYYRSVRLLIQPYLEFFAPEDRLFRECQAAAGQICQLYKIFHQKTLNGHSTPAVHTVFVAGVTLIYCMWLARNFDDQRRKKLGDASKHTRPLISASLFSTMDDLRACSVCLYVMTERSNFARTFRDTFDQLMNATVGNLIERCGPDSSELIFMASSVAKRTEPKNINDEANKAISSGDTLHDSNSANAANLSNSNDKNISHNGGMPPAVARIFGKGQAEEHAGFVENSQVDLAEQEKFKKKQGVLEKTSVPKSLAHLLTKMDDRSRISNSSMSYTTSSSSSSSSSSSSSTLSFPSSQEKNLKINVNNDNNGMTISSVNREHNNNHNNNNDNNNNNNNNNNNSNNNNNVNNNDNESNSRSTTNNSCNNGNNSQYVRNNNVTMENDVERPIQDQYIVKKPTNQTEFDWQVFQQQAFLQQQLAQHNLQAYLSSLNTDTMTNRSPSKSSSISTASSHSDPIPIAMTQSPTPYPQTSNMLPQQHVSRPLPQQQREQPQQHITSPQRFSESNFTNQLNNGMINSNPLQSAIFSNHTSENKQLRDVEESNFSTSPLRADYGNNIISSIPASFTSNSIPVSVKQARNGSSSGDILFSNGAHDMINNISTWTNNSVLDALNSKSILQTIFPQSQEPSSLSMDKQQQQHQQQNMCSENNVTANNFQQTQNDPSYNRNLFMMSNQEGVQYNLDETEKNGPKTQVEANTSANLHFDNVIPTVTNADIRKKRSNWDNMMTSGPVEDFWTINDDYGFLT
Summary of the method: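 Universal all-10-mer Agilent arrays, double-stranded by primer extension on fresh or once-stripped slides, were probed with about 100-200 nM GST-tagged yeast transcription factors made by PURExpress. Fluorescent anti-GST detected bound protein, and masliner normalised the scans. E-scores from the Universal PBM Analysis Suite were given to each ungapped eight-base word pooled with its reverse complement.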

Row | Sequence | PBM E-score
1 | CAGTCCAA | -0.218
2 | TCCCCCGA | 0.263
3 | AGAGCTGC | -0.0659
4 | CATCTTTA | -0.0964
5 | CGGAAATA | 0.451
6 | AGCCCGAC | 0.152
7 | ATCCCGTC | 0.231
8 | CGGATATC | 0.366
9 | AACCGCAC | -0.0338
10 | GAGGCTAA | 0.0333
11 | ACTCCCAT | -0.16
12 | ATCCGGCG | 0.432
13 | GGGGATTA | 0.175
14 | GTCCGGCA | 0.41
15 | GATCGGGA | 0.227
16 | GTCGGAAA | 0.424
17 | ACTCCCAA | 0.0108
18 | AACTCCGA | 0.496
19 | CAGGAGAG | -0.205
20 | ACATCCGC | 0.352
21 | GTAGAAGA | -0.177
22 | CCCGAAGA | 0.156
23 | ACATCAAC | 0.05
24 | CCGGCCGA | 0.415
25 | ACTCCGCT | 0.417

Row | Sequence | PBM E-score
26 | AAGCGGCG | 0.222
27 | ATCTCCGG | 0.493
28 | GCGGCGAA | 0.378
29 | CTGGATTC | -0.00018
30 | CATCCTTC | -0.0925
31 | AATCGGCC | 0.24
32 | GAGCGCGC | 0.182
33 | GTTTAGGA | -0.122
34 | ACTCCGGA | 0.494
35 | CAGATCTA | -0.168
36 | CAGGAGTA | -0.0482
37 | ATCGGGGC | 0.296
38 | ATTCATAC | 0.0829
39 | GCGTGAGA | -0.0361
40 | CTCACGGA | 0.264
41 | CGTATTTA | 0.0653
42 | CGAACTGC | 0.0356
43 | CAATTCCA | -0.0617
44 | GGTCTTAC | -0.0198
45 | TAGTACGA | -0.0816
46 | TATCCGCA | 0.271
47 | TACCGGGA | 0.381
48 | AGATCGGC | 0.224
49 | GTCACGAA | -0.0546
50 | CACCGGCG | 0.383

Row | Sequence | PBM E-score
51 | ATTCGGCG | 0.286
52 | GGGAACTA | 0.11
53 | CGGAAGTA | 0.342
54 | CTTATCTA | -0.0407
55 | ATGTTCTG | -0.11
56 | ACCCCGAG | 0.319
57 | CACCCCAA | -0.0388
58 | TCGGCGAA | 0.372
59 | GAAGACAA | -0.0383
60 | CCTCCGAC | 0.405
61 | AAACCCGC | 0.287
62 | ACCGGACC | 0.384
63 | CCCCGACA | 0.301
64 | GGGCATTA | -0.0729
65 | CAATCCGG | 0.393
66 | GAACCGGA | 0.426
67 | CCCCCGAA | 0.184
68 | CGGACTCA | 0.384
69 | CGGAGATA | 0.483
70 | TCCGGAAA | 0.456
71 | ACGGGATA | 0.261
72 | CAGGCTGG | -0.0868
73 | TACCGGTA | 0.246
74 | ATTCTAGA | -0.171
75 | GCTCAGGA | -0.173

Row | Sequence | PBM E-score
76 | CCGGACGA | 0.406
77 | AAGTAGGA | -0.313
78 | TGGAGAAA | -0.0369
79 | AGGACTTA | -0.0757
80 | ATACGCTC | 0.00427
81 | CTCCGCCC | 0.457
82 | ACTGTTCA | -0.122
83 | CACGGATC | 0.242
84 | CCACGGAG | 0.418
85 | GACAGTCC | 0.0326
86 | GTCCGCGA | 0.313
87 | AGCCGGAA | 0.43
88 | ATACTCCA | -0.0317
89 | ACTAACGC | 0.0051
90 | CTCTCCGA | 0.394
91 | TACGCATA | -0.0249
92 | ATTTTCCG | 0.421
93 | CAACTCGG | 0.139
94 | CGGAGAAG | 0.453
95 | CCGCCCCC | 0.168
96 | CTTCGGAA | 0.419
97 | ATCCGTAC | 0.112
98 | ATCCCGTA | 0.158
99 | GGGAGAAC | -0.0233
100 | ATCCGATC | 0.37

Row | Sequence | PBM E-score
101 | ACCCCGGT | 0.385
102 | TCGGAGCA | 0.455
103 | GACTCGGC | 0.134
104 | GAGGGTCC | 0.173
105 | CGGGAGAC | 0.302
106 | AGGAGTCC | 0.13
107 | TATATGCA | -0.245
108 | GCGGAACC | 0.254
109 | CTGAGGAC | 0.0445
110 | CCCCGAGC | 0.219
111 | CCGGAGAG | 0.456
112 | AGTCCGAA | 0.425
113 | ATTTCATC | 0.166
114 | GAACAGAA | -0.0459
115 | CCGGACTA | 0.458
116 | AGAGTCCG | 0.347
117 | TATCCCGA | 0.258
118 | ACTAAGGG | -0.0488
119 | AAACGACC | -0.0492
120 | AGTCCGGC | 0.44
121 | CGAATGTC | 0.101
122 | GCGGGGTA | 0.323
123 | CGGAGCAA | 0.456
124 | CGGAGTAA | 0.468
125 | CATTGTCC | 0.314

Row | Sequence | PBM E-score
126 | ACAAAAGG | 0.0804
127 | AAACACCG | 0.39
128 | GATCTAAA | 0.0142
129 | CACGGACG | 0.22
130 | GATCCGGC | 0.407
131 | CGGACATC | 0.421
132 | ACTCCACA | -0.0234
133 | GGGCGGAA | 0.364
134 | AGCCGGGA | 0.272
135 | AACCCATC | -0.0461
136 | TAGGTAAA | -0.0912
137 | CCCATAGG | -0.0984
138 | GATCTGGC | 0.0483
139 | CTTCCGGA | 0.451
140 | ATCCGGAA | 0.432
141 | AGCCGCCG | 0.313
142 | ACCGGCAA | 0.285
143 | CGGACAAA | 0.425
144 | CATCAAGC | -0.0328
145 | CTCCGCGA | 0.403
146 | TAACCGCA | 0.0534
147 | ATCGGATC | 0.33
148 | CGATCGTA | 0.00037
149 | CGCCGAGA | 0.304
150 | GCCCGAAC | 0.215

Row | Sequence | PBM E-score
151 | AACACAAT | -0.152
152 | AACACTTG | -0.16
153 | ACCTCCAC | 0.0767
154 | GCTACCCA | -0.196
155 | AGTGGGAG | -0.221
156 | TAACCGTA | -0.0936
157 | GGAGCAGA | 0.109
158 | AACCGGGC | 0.0679
159 | ATATCCGG | 0.413
160 | CCTATCCG | 0.114
161 | CGGCCCCC | 0.173
162 | CTGGAGAC | -0.222
163 | CATTCGGA | 0.339
164 | ATCCGGGG | 0.414
165 | GCCGGTAA | 0.341
166 | CGGGGGAA | 0.255
167 | CCGGACTC | 0.43
168 | CCGGACCA | 0.369
169 | ACAGCAGC | -0.191
170 | GCCGAGGA | 0.197
171 | ACTGAGAG | -0.25
172 | TCCGATAA | 0.428
173 | AACTCAGT | -0.15
174 | ACACCCCC | -0.133
175 | GTACGGAC | 0.249

Row | Sequence | PBM E-score
176 | GCAGAGCC | -0.128
177 | ACGTCGGA | 0.385
178 | CGTATCTC | 0.148
179 | AGACTTCG | -0.137
180 | AACGGGCA | -0.0928
181 | TACCCGTA | -0.0475
182 | GGACGGAA | 0.337
183 | GCCGCCGA | 0.338
184 | ACCGAACA | 0.0403
185 | ATTGGACG | -0.00534
186 | AGGGCGGA | 0.385
187 | CCACGGAA | 0.34
188 | CCCGGATA | 0.351
189 | GATTCCGC | 0.355
190 | ACATGCTC | -0.0918
191 | CTTTCCGA | 0.354
192 | GTAGCGAC | -0.186
193 | CTCCAGCA | -0.256
194 | GTCCGGTA | 0.366
195 | CAGTGTTC | -0.0124
196 | ACTACAAA | -0.0603
197 | GTGGCCCA | -0.196
198 | GGGCTCAC | -0.0724
199 | CTCGTTCC | 0.165
200 | AGGACTTC | -0.0413

Row | Sequence | PBM E-score
201 | AACCCAGG | -0.176
202 | ATCCGTAA | 0.155
203 | GAGGTGAA | -0.0886
204 | GGTTGGCA | -0.173
205 | AGTCCGCC | 0.424
206 | TACGCCGA | 0.293
207 | CGGGAGCA | 0.108
208 | CGGGAACA | 0.192
209 | ATAGCTCG | -0.0396
210 | GAGGAGGA | -0.246
211 | AGGATCCG | 0.226
212 | AGACAGTC | -0.129
213 | ATGCTGGC | -0.147
214 | CCGATTCG | 0.267
215 | AAACCCGG | 0.428
216 | CATCTAAC | -0.0951
217 | AGTGCGAG | -0.276
218 | ATCACTGC | -0.0314
219 | ACCCTTCG | 0.0769
220 | ACACCCCG | 0.241
221 | CTAGATAG | -0.28
222 | AGTGTTAT | -0.0541
223 | ATCTGAAA | -0.039
224 | CCCGGAAC | 0.4
